In PubChem BioAssay (EPA / NIEHS):
Active and inactive are the calls of the source. Rule for the calls: active = hit-call score of the fitted dose curve at least 0.9, where 1 is the maximum; inactive = score below 0.9.

What was measured:
Settings in all cases: mRNA level, 48 h; actives raise or lower the signal
[1] = read-out: ABC Transporter (ABCB11), ABCB11 (gene 8647); assay: LTEA_HepaRG_ABCB11: Life Technologies and Expression Analysis (LTEA) Assay for ABC Transporter (ABCB11) using HepaRG (AID 2283463)
Summary of the method: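 Using HepaRG cultures held in 0.5% DMSO, chemicals were tested at half-log dilutions from 100 uM for 48 h. Induction or suppression of ABCB11 mRNA, normalized to ACTB, GAPDH and POLR2A, was fitted bidirectionally against vehicle.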

[2] = read-out: ABC Transporter (ABCC2), ABCC2 (gene 1244); assay: LTEA_HepaRG_ABCC2: Life Technologies and Expression Analysis (LTEA) Assay for ABC Transporter (ABCC2) using HepaRG (AID 2283464)
Summary of the method: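 HepaRG, 48 h post-plating; serum-free induction medium; cpd 8-pt, 100 uM top, half-log, 0.5% DMSO, duplicate, 48 h. Readout: ABCC2 mRNA by qRT-PCR, norm. ACTB/GAPDH/POLR2A. Bidirectional fit vs DMSO baseline.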

[3] = read-out: Broad substrate specificity ATP-binding cassette transporter ABCG2 (Homo sapiens) (UniProt Q9UNQ0); assay: LTEA_HepaRG_ABCG2: Life Technologies and Expression Analysis (LTEA) Assay for ABC Transporter (ABCG2) using HepaRG (AID 2283465)
Summary of the method: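 Gene expression of ABCG2 in HepaRG liver cells is quantified by qRT-PCR following 48 h exposure across an eight-point series topping at 100 uM. Values come from bidirectional fitting relative to DMSO vehicle.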

[4] = read-out: ATP-citrate lyase (ACLY), ACLY (gene 47); assay: LTEA_HepaRG_ACLY: Life Technologies and Expression Analysis (LTEA) Assay for ATP-citrate lyase (ACLY) using HepaRG (AID 2283466)
Summary of the method: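 ACLY expression changes in human HepaRG liver cells are quantified by qRT-PCR after 48 h exposure to test chemicals (maximum 100 uM, half-log steps). Values are fitted in both directions relative to 0.5% DMSO vehicle.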

[5] = read-out: Peroxisomal acyl-coenzyme A oxidase 1 (ACOX1) gene, ACOX1 (gene 51); assay: LTEA_HepaRG_ACOX1: Life Technologies and Expression Analysis (LTEA) Assay for Peroxisomal acyl-coenzyme A oxidase 1 (ACOX1) gene using HepaRG (AID 2283467)
Summary of the method: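 Human HepaRG hepatic cultures, 48 h treatment with test chemicals up to 100 uM. ACOX1 expression read by qRT-PCR relative to 0.5% DMSO vehicle.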

[6] = read-out: Alkaline Phosphatase, Placental (ALPP) gene, ALPP (gene 250); assay: LTEA_HepaRG_ALPP: Life Technologies and Expression Analysis (LTEA) Assay for Alkaline Phosphatase, Placental (ALPP) gene using HepaRG (AID 2283468);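 for AC50: differentiated human HepaRG liver cells in serum-free induction medium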
Summary of the method: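 HepaRG, 48 h plating then 48 h dosing, serum-free induction medium, 0.5% DMSO. 8 conc, half-log, max 100 uM, duplicates. Endpoint: ALPP transcript by qRT-PCR, housekeeping-normalized; gain or loss fitted vs DMSO.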

[7] = read-out: Bcl-2 (BAD) gene, BAD (gene 572); assay: LTEA_HepaRG_BAD: Life Technologies and Expression Analysis (LTEA) Assay for Bcl-2 (BAD) gene using HepaRG (AID 2283469)
Summary of the method: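 Activity values reflect up- or down-regulation of BAD mRNA in human HepaRG hepatic cells treated 48 h in serum-free medium, with eight-point half-log dosing capped at 100 uM and 0.5% DMSO vehicle.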

[8] = read-out: Bcl-2 (BAX) gene, BAX (gene 581); assay: LTEA_HepaRG_BAX: Life Technologies and Expression Analysis (LTEA) Assay for Bcl-2 (BAX) gene using HepaRG (AID 2283470)
Summary of the method: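 qRT-PCR read-out of BAX mRNA, normalized to three housekeeping genes, after 48 h chemical exposure of human HepaRG cells in serum-free induction medium; eight-point half-log series, top 100 uM, 0.5% DMSO vehicle; bidirectional fit versus DMSO.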

[9] = read-out: adenosine kinase (ADK) gene, ADK (gene 132); assay: LTEA_HepaRG_ADK: Life Technologies and Expression Analysis (LTEA) Assay for adenosine kinase (ADK) gene using HepaRG (AID 2283471)
Summary of the method: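 Following 48 h exposure of HepaRG cells in 0.5% DMSO (top concentration 100 uM, duplicate wells), ADK mRNA induction or suppression was measured by qRT-PCR, normalised to ACTB/GAPDH/POLR2A, and fitted bidirectionally relative to vehicle.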

[10] = read-out: Alpha-fetoprotein (AFP) gene, AFP (gene 174); assay: LTEA_HepaRG_AFP: Life Technologies and Expression Analysis (LTEA) Assay for Alpha-fetoprotein (AFP) gene using HepaRG (AID 2283472)
Summary of the method: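 qRT-PCR (Fluidigm TaqMan) readout of AFP transcript, normalized to three housekeeping genes, fitted bidirectionally against 0.5% DMSO baseline. HepaRG cells received chemicals for 48 h in serum-free induction medium, top concentration 100 uM, half-log steps.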

[11] = read-out: BCL2L11 (gene 10018); assay: LTEA_HepaRG_BCL2L11: Life Technologies and Expression Analysis (LTEA) Assay for Bcl-2 (BCL2L11) gene using HepaRG (AID 2283473)
Summary of the method: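 Read-out is BCL2L11 transcript level by qRT-PCR, normalized to three housekeeping genes and fitted bidirectionally against 0.5% DMSO vehicle. HepaRG cells received chemicals for 48 h in serum-free induction medium, 100 uM down in half-log dilutions.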

[12] = read-out: Apolipoprotein A-V (APOA5) gene, APOA5 (gene 116519); assay: LTEA_HepaRG_APOA5: Life Technologies and Expression Analysis (LTEA) Assay for Apolipoprotein A-V (APOA5) gene using HepaRG (AID 2283474)
Summary of the method: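 Readout is APOA5 transcript level by qRT-PCR on Fluidigm dynamic arrays, normalized to three housekeeping genes. HepaRG cultures received chemicals for 48 h at up to 100 uM (half-log steps, 0.5% DMSO), with gain or loss scored relative to DMSO.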

[13] = read-out: Bcl-2 (BID) gene, BID (gene 637); assay: LTEA_HepaRG_BID: Life Technologies and Expression Analysis (LTEA) Assay for Bcl-2 (BID) gene using HepaRG (AID 2283476)
Summary of the method: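 HepaRG, 48 h exposure, 8-pt half-log series, top 100 uM, 0.5% DMSO vehicle, duplicates. Readout: BID mRNA by TaqMan qRT-PCR; housekeeping-normalized; bidirectional curve fit vs DMSO baseline.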

[14] = read-out: Caspase-3 (Homo sapiens) (UniProt P42574); assay: LTEA_HepaRG_CASP3: Life Technologies and Expression Analysis (LTEA) Assay for cysteine-aspartic acid protease (CASP3) using HepaRG (AID 2283477)
Summary of the method: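 Read-out is CASP3 mRNA level by TaqMan qRT-PCR in human HepaRG cells after 48 h chemical exposure. Eight half-log concentrations topping at 100 uM were tested in 0.5% DMSO; gain or loss was fitted relative to DMSO.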

[15] = read-out: Cytochrome P450 (CYP24A1), CYP24A1 (gene 1591); assay: LTEA_HepaRG_CYP24A1: Life Technologies and Expression Analysis (LTEA) Assay for Cytochrome P450 (CYP24A1) using HepaRG (AID 2283478)
Summary of the method: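 HepaRG, 48 h chemical exposure, 8-pt half-log CRC from 100 uM, 0.5% DMSO vehicle, duplicates. Endpoint: CYP24A1 mRNA by Fluidigm TaqMan qRT-PCR, normalized ACTB/GAPDH/POLR2A; gain/loss fit vs DMSO.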

[16] = read-out: Cytochrome P450 (CYP1A2), CYP1A2 (gene 1544); assay: LTEA_HepaRG_CYP1A2: Life Technologies and Expression Analysis (LTEA) Assay for Cytochrome P450 (CYP1A2) using HepaRG (AID 2283479)
Summary of the method: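 CYP1A2 transcript induction or loss, quantified by Fluidigm qRT-PCR against three housekeeping genes, was fitted bidirectionally against 0.5% DMSO controls. Human HepaRG cells received eight half-log concentrations from 100 uM over 48 h.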

[17] = read-out: cysteine-aspartic acid protease (CASP8), CASP8 (gene 841); assay: LTEA_HepaRG_CASP8: Life Technologies and Expression Analysis (LTEA) Assay for cysteine-aspartic acid protease (CASP8) using HepaRG (AID 2283480)
Summary of the method: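 Concentration-response in duplicate up to 100 uM (half-log steps, 0.5% DMSO) on differentiated HepaRG cultures for 48 h. Expression change of CASP8 mRNA is determined by TaqMan qRT-PCR with housekeeping-gene normalization.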

[18] = read-out: Cytochrome P450 (CYP2B6), CYP2B6 (gene 1555); assay: LTEA_HepaRG_CYP2B6: Life Technologies and Expression Analysis (LTEA) Assay for Cytochrome P450 (CYP2B6) using HepaRG (AID 2283481)
Summary of the method: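 HepaRG cells plated 48 h, switched to serum-free induction medium, then dosed 48 h (8 points, half-log from 100 uM, 0.5% DMSO). RNA isolated; CYP2B6 expression measured by qRT-PCR; gain or loss fitted relative to DMSO.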

[19] = read-out: Cytochrome P450 2C19 (Homo sapiens) (UniProt P33261); assay: LTEA_HepaRG_CYP2C19: Life Technologies and Expression Analysis (LTEA) Assay for CYP2C19 using HepaRG (AID 2283482)
Summary of the method: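 Transcript levels of CYP2C19 were quantified by qRT-PCR after HepaRG cells were treated for 48 hours with test chemicals up to 100 uM (eight half-log concentrations, 0.5% DMSO vehicle). Gain or loss of signal was fitted relative to DMSO.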

[20] = read-out: Apoptosis regulator Bcl-2 (Homo sapiens) (UniProt P10415); assay: LTEA_HepaRG_BCL2: Life Technologies and Expression Analysis (LTEA) Assay for Bcl-2 gene using HepaRG (AID 2283475);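 note: BCL2 transcript by TaqMan qRT-PCR normalised to ACTB GAPDH and POLR2A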
Summary of the method: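 qRT-PCR read-out (Fluidigm TaqMan) of BCL2 transcript, normalised to three housekeeping genes, after 48 h chemical exposure of HepaRG cells; 8-point half-log series, top 100 uM, 0.5% DMSO vehicle. Gain or loss of signal fitted relative to DMSO baseline.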

Measured: AC50

Chain of Cytochrome P450 2C19 (Homo sapiens) (P33261 whole entry, looked up): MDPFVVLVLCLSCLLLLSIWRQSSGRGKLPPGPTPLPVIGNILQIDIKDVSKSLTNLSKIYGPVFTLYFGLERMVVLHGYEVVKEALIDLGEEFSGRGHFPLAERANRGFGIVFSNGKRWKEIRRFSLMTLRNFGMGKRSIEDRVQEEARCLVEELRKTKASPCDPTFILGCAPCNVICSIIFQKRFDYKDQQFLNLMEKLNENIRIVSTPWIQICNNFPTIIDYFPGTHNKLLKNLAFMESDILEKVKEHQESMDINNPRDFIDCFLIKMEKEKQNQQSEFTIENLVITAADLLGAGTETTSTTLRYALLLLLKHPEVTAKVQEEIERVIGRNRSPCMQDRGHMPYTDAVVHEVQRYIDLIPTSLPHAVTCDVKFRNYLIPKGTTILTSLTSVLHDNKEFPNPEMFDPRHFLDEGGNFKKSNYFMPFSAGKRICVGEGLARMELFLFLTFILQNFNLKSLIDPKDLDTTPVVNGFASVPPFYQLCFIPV
Chain of Broad substrate specificity ATP-binding cassette transporter ABCG2 (Homo sapiens) (Q9UNQ0 whole entry, looked up): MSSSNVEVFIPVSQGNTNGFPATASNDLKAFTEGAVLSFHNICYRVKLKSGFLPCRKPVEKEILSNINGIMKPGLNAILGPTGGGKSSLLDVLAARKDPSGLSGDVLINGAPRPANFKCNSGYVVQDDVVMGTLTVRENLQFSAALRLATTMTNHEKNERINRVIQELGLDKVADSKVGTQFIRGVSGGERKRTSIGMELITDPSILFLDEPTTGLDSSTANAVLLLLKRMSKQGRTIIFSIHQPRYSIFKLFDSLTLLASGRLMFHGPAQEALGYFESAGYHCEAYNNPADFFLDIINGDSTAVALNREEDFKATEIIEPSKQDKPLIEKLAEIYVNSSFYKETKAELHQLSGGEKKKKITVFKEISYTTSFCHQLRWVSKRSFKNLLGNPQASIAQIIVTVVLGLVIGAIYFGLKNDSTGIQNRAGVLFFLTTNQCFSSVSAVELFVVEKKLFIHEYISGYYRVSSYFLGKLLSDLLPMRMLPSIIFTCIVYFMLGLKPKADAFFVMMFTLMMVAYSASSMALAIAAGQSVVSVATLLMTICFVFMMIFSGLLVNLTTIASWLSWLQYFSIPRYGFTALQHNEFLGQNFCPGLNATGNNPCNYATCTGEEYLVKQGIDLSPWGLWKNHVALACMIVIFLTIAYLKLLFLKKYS
Chain of Caspase-3 (Homo sapiens) (P42574 whole entry, looked up): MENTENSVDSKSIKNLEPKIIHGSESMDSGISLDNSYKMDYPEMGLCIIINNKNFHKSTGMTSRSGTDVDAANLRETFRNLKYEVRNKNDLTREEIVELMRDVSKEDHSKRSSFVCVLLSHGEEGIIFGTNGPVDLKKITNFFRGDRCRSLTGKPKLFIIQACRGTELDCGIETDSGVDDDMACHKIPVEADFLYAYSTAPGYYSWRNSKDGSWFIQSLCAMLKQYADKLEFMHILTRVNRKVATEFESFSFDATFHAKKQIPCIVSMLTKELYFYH
Chain of Apoptosis regulator Bcl-2 (Homo sapiens) (P10415 whole entry, looked up): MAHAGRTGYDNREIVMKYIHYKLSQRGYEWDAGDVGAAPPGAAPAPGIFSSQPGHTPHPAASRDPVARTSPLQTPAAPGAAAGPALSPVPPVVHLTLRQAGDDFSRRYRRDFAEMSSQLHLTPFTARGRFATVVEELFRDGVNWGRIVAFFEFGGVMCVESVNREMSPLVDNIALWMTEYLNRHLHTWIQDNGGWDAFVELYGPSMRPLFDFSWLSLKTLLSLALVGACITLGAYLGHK

O=C(O)c1cc(Oc2ccc(C(F)(F)F)cc2Cl)ccc1[N+](=O)[O-]
active: [2] 50 µM | [3] 2.98 µM | [5] 28.4 µM | [18] 50 µM
not listed: [20]
inactive: all other assays above

CCC(CC)Nc1c([N+](=O)[O-])cc(C)c(C)c1[N+](=O)[O-]
active: [3] 60.6 µM | [4] 89.4 µM | [10] 50 µM | [18] 13.1 µM | [19] 6.35 µM
not listed: [12] | [20]
inactive: all other assays above

CCOP(=S)(OCC)Oc1ccc2c(C)c(Cl)c(=O)oc2c1
active: [3] 13.3 µM | [6] 50 µM | [10] 36.6 µM | [16] 4.03 µM | [18] 2.49 µM | [19] 12.6 µM
not listed: [20]
inactive: all other assays above

CN(C)C(=O)Nc1cccc(C(F)(F)F)c1
active: [11] 50 µM | [13] 79.3 µM | [16] 42 µM | [18] 2.55 µM | [19] 16 µM
not listed: [20]
inactive: all other assays above

CCc1cccc(C)c1N(C(=O)CCl)C(C)COC (stereo unspecified)
active: [10] 77.1 µM | [18] 14.2 µM
not listed: [4] | [19] | [20]
inactive: all other assays above

C#CC(C)(C)NC(=O)c1cc(Cl)cc(Cl)c1
active: [2] 27.3 µM | [6] 17.3 µM | [16] 50 µM | [18] 8.65 µM
not listed: [10] | [19]
inactive: all other assays above

CCCOCC(=Nc1ccc(Cl)cc1C(F)(F)F)n1ccnc1
active: [1] 17.6 µM | [2] 78.4 µM | [3] 15.8 µM | [4] 88.6 µM | [5] 72.2 µM | [6] 15.8 µM | [8] 21.7 µM | [9] 78.5 µM | [10] 15.8 µM | [18] 30.4 µM
inactive: [7] | [11] | [12] | [13] | [14] | [15] | [16] | [17]

FC(F)C(F)(F)OCC(Cn1cncn1)c1ccc(Cl)cc1Cl (stereo unspecified)
active: [1] 36.6 µM | [2] 75.9 µM | [3] 15 µM | [4] 12.2 µM | [5] 53.6 µM | [6] 55 µM | [8] 32.3 µM | [10] 20.2 µM | [12] 35.6 µM | [14] 82 µM | [16] 28.6 µM | [18] 31.7 µM | [19] 34.8 µM
inactive: [7] | [9] | [11] | [13] | [15] | [17]

CCOP(=S)(OCC)SCCSCC
active: [18] 7.58 µM | [19] 22.2 µM
not listed: [20]
inactive: all other assays above
